Experimental data taken from PMC5540273 (PLoS ONE, 2017).

Key:
Conditions in all cases: concentration: 1 μM, replicates: in singlicate; n = 1
[1] = test system: T1, RSK1(Kin.Dom.2-C-terminal)
T1 construct: gene RPS6KA1

[2] = test system: T2, RSK2(Kin.Dom.1-N-terminal)
T2 construct: gene RPS6KA3

[3] = test system: T3, RSK2(Kin.Dom.2-C-terminal)
T3 construct: gene RPS6KA3

[4] = test system: T4, RSK3(Kin.Dom.1-N-terminal)
T4 construct: gene RPS6KA2

[5] = test system: T5, RSK3(Kin.Dom.2-C-terminal)
T5 construct: gene RPS6KA2

[6] = test system: T6, RSK4(Kin.Dom.1-N-terminal)
T6 construct: gene RPS6KA6

[7] = test system: T7, RSK4(Kin.Dom.2-C-terminal)
T7 construct: gene RPS6KA6

[8] = test system: S6K1
[9] = test system: SBK1
[10] = test system: SGK2
[11] = test system: SGK3
[12] = test system: SGK
[13] = test system: SIK2
[14] = test system: SIK
[15] = test system: SLK
[16] = test system: T8, SNARK
T8 construct: gene NUAK2

[17] = test system: SNRK
[18] = test system: SRC
[19] = test system: SRMS
[20] = test system: SRPK1
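Note: KINOMEscan kinase panel screen.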

SMILES	%Inh [1] [%]	%Inh [2] [%]	%Inh [3] [%]	%Inh [4] [%]	%Inh [5] [%]	%Inh [6] [%]	%Inh [7] [%]	%Inh [8] [%]	%Inh [9] [%]	%Inh [10] [%]	%Inh [11] [%]	%Inh [12] [%]	%Inh [13] [%]	%Inh [14] [%]	%Inh [15] [%]	%Inh [16] [%]	%Inh [17] [%]	%Inh [18] [%]	%Inh [19] [%]	%Inh [20] [%]
Cc1cccc2c(-c3ccncn3)c(-c3ccc(F)cc3)nn12 [GW515532]	50	9	8	6	19	0	87	1	9	14	2	12	39	0	13	0	0	0	0	33
CS(=O)(=O)CCNCc1nc(-c2ccc3ncnc(Nc4ccc5c(cnn5Cc5ccccc5)c4)c3c2)cs1.Cl.Cl [GW569716]	0	0	0	0	4	0	5	5	0	7	0	3	0	0	0	0	0	0	0	14
COC(=O)c1cccc(NC(=O)NC2CCN(c3ccnc(Nc4ccc(OC)cc4)n3)C2)c1 (stereo not drawn) [GSK1379746]	0	0	0	0	0	0	0	14	0	0	0	9	0	0	7	0	0	0	0	0
CSc1ccc(-c2nc3n(c2-c2ccncc2)CCC3)cc1 [SKF-105561]	62	0	20	0	35	8	70	0	30	7	6	0	0	0	7	0	18	0	13	2
COc1ccc(CSc2nnc(-c3ccc4nccn4c3)o2)cc1C(F)(F)F	44	12	10	8	6	30	0	0	0	4	61	8	29	13	14	77	5	7	3	20
CNc1nc(-c2ccc3c(N)n[nH]c3c2)cc(N2C[C@@H](C(=O)NC3CCCCC3)OC[C@H]2C)n1 [GSK2375584]	19	0	14	9	6	0	20	10	0	0	20	0	0	0	24	30	2	0	0	4
Nc1nccc(-c2c(-c3ccc(F)cc3)ncn2C2CCN(Cc3ccccc3)CC2)n1 [SB-219980]	41	41	0	4	5	30	63	6	35	0	28	2	24	6	0	38	0	0	11	0
Cn1cnc2c(N)ncnc21 [SKF-97623]	100	0	0	0	8	0	2	0	0	0	0	0	27	0	0	0	0	0	0	0
COc1ccc(Nc2nccc(N3CCC(NC(=O)C(C)c4ccc(Cl)cc4)C3)n2)cc1 (stereo not drawn) [GSK1379735]	0	5	7	14	0	0	7	2	0	11	0	10	13	0	33	0	48	0	2	39
COc1ccc(Nc2nccc(NCCNC(=O)Nc3cc(C)ccc3C)n2)cc1 [GSK1379899]	0	4	9	0	0	0	0	0	0	0	0	0	0	0	27	0	0	0	0	34
COC(=O)C(Cc1ccccc1)NC(=O)NC1CCN(c2ccnc(Nc3ccc(F)cc3)n2)C1 (stereo not drawn) [GSK1379714]	0	0	19	5	10	1	9	2	13	0	0	2	0	0	22	0	0	1	5	15
c1ccc(-c2ccnc3[nH]ccc23)cc1 [SB-693578]	0	30	27	0	0	29	17	26	17	4	10	18	25	0	6	48	0	0	0	0
CC(=O)c1cccc(NC(=O)NC2CCN(c3ccnc(Nc4ccc(F)cc4)n3)C2)c1 (stereo not drawn) [GSK1379710]	14	0	30	17	6	0	21	0	5	0	5	18	9	0	2	19	7	0	8	21
Fc1ccc(-c2nc3n(c2-c2ccncc2)CCS3)cc1 [GI98581]	22	1	7	18	11	0	88	33	21	6	0	0	0	17	25	0	0	9	0	23
O=c1cc(N2CCOCC2)nc2n(Cc3ccccc3F)ccn12 [GSK2297428]	0	0	0	3	0	0	0	0	0	0	4	0	0	0	28	0	0	0	0	0
Cc1ccc(NC(=O)Nc2ccc(Cl)c(C(F)(F)F)c2)cc1-c1ccc(C(=O)Nc2ccncc2)cc1 [GSK1398470]	3	5	0	9	14	2	22	15	64	0	4	0	26	41	21	4	56	21	0	30
COc1ccc(Nc2nccc(N3CCC(NC(=O)C(C)c4ccc(Cl)cc4)CC3)n2)cc1 (stereo not drawn) [GSK1379812]	0	21	99.4	5	3	0	0	0	6	0	0	0	0	54	28	0	0	10	0	10
Cc1ccccc1Cn1ccn2c(=O)cc(N3CCOCC3)nc12 [GSK2269905]	0	9	20	11	0	0	17	0	4	0	2	0	0	0	20	0	0	0	0	24
COc1cccc(CNC(=O)NC2CCN(c3ccnc(Nc4ccc(F)cc4)n3)C2)c1 (stereo not drawn) [GSK1379723]	0	9	28	0	0	0	6	0	22	8	0	0	14	0	15	0	0	0	0	33
COc1ccc(CSc2nnc(-c3ccc4c(c3)CCO4)o2)cc1	0	0	3	0	5	0	17	0	0	0	0	0	0	0	0	0	0	0	0	0
CCCCc1nn2ncccc2c1-c1ccnc(NC2CC2)n1 [GW684374]	28	26	0	0	0	0	32	0	0	0	2	0	0	0	0	9	0	0	0	12
